# Experimental data published in publication PMC11006913.
# Where a chain is given by its changes, count along the chain named.
# Legend:
# Assay in all cases: PBM; 200 nM protein, PBS
# Conditions in all cases: dsDNA, one strand shown
# [1] = target: HOXB4 (Homo sapiens, UniProt P17483 148-234)
# [2] = target: HOXA4 (Homo sapiens, UniProt Q00056 201-287, W262R)
# [3] = target: HOXA7 (Homo sapiens, UniProt P31268 116-202)
# [4] = target: T1, VENTX (Homo sapiens, UniProt O95231 78-163, Y115F)
# T1 sequence: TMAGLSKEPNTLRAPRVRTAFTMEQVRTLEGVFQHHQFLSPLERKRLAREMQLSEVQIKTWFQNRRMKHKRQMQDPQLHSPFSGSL
# [5] = target: HOXB6 (Homo sapiens, UniProt P17509 132-218, K202E)
# HOXB6 (Homo sapiens, UniProt P17509 132-218, K202E), sequence (P17509 132-218 K202E): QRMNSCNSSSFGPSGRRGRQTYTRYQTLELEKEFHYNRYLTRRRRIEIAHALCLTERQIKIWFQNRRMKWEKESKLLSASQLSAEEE
# [6] = target: HOXA2 (Homo sapiens, UniProt O43364 129-215, R185T)
# HOXA2 (Homo sapiens, UniProt O43364 129-215, R185T), sequence (O43364 129-215 R185T): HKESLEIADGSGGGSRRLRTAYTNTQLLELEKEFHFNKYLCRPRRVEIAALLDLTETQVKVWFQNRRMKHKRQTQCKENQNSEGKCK
# [7] = target: HOXA4 (Homo sapiens, UniProt Q00056 201-287, R217L)
# HOXA4 (Homo sapiens, UniProt Q00056 201-287, R217L), sequence (Q00056 201-287 R217L): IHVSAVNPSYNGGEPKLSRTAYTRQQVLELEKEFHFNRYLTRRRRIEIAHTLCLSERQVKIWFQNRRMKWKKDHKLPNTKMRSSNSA
# [8] = target: HOXB4 (Homo sapiens, UniProt P17483 148-234, V174I)
# HOXB4 (Homo sapiens, UniProt P17483 148-234, V174I), sequence (P17483 148-234 V174I): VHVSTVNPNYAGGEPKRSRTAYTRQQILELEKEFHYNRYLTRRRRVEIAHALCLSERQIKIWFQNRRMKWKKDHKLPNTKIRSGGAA
# [9] = target: HOXA2 (Homo sapiens, UniProt O43364 129-215, R185K)
# HOXA2 (Homo sapiens, UniProt O43364 129-215, R185K), sequence (O43364 129-215 R185K): as the sequence (O43364 129-215 R185T) above, with T57K counted along it
# [10] = target: HOXA4 (Homo sapiens, UniProt Q00056 201-287)
# HOXA4 (Homo sapiens, UniProt Q00056 201-287), sequence (Q00056 201-287): as the sequence (Q00056 201-287 R217L) above, with L17R counted along it
# [11] = target: VAX1 (Homo sapiens, UniProt Q5SQQ9 86-172)
# VAX1 (Homo sapiens, UniProt Q5SQQ9 86-172), sequence (Q5SQQ9 86-172): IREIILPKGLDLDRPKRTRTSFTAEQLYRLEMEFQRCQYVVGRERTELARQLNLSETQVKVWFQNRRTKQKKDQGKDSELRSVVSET
# [12] = target: VAX1 (Homo sapiens, UniProt Q5SQQ9 86-172, T142I)
# VAX1 (Homo sapiens, UniProt Q5SQQ9 86-172, T142I), sequence (Q5SQQ9 86-172 T142I): as the sequence (Q5SQQ9 86-172) above, with T57I counted along it
# [13] = target: HOXA2 (Homo sapiens, UniProt O43364 129-215, Y150S)
# HOXA2 (Homo sapiens, UniProt O43364 129-215, Y150S), sequence (O43364 129-215 Y150S): as the sequence (O43364 129-215 R185T) above, with Y22S, T57R counted along it
# [14] = target: HOXA7 (Homo sapiens, UniProt P31268 116-202, W177C)
# HOXA7 (Homo sapiens, UniProt P31268 116-202, W177C), sequence (P31268 116-202 W177C): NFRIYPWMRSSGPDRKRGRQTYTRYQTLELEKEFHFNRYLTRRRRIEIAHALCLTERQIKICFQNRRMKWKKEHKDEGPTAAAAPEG
# [15] = target: HOXA4 (Homo sapiens, UniProt Q00056 201-287, W262F)
# HOXA4 (Homo sapiens, UniProt Q00056 201-287, W262F), sequence (Q00056 201-287 W262F): as the sequence (Q00056 201-287 R217L) above, with L17R, W62F counted along it
# [16] = target: HOXA2 (Homo sapiens, UniProt O43364 129-215)
# HOXA2 (Homo sapiens, UniProt O43364 129-215), sequence (O43364 129-215): as the sequence (O43364 129-215 R185T) above, with T57R counted along it
# [17] = target: VAX1 (Homo sapiens, UniProt Q5SQQ9 86-172, K157R)
# VAX1 (Homo sapiens, UniProt Q5SQQ9 86-172, K157R), sequence (Q5SQQ9 86-172 K157R): as the sequence (Q5SQQ9 86-172) above, with K72R counted along it
# [18] = target: HOXB6 (Homo sapiens, UniProt P17509 132-218)
# HOXB6 (Homo sapiens, UniProt P17509 132-218), sequence (P17509 132-218): as the sequence (P17509 132-218 K202E) above, with E71K counted along it
# [19] = target: HOXC9 (Homo sapiens, UniProt P31274 178-260, K195R)
# HOXC9 (Homo sapiens, UniProt P31274 178-260, K195R), sequence (P31274 178-260 K195R): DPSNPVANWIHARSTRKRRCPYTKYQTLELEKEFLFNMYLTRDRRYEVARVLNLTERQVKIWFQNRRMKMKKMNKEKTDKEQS
# [20] = target: HOXC9 (Homo sapiens, UniProt P31274 178-260)
# HOXC9 (Homo sapiens, UniProt P31274 178-260), sequence (P31274 178-260): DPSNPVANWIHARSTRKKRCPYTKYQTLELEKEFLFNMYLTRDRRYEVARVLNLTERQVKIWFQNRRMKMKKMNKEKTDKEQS
# [21] = target: HOXC9 (Homo sapiens, UniProt P31274 178-260, R193K)
# HOXC9 (Homo sapiens, UniProt P31274 178-260, R193K), sequence (P31274 178-260 R193K): as the sequence (P31274 178-260) above, with R16K counted along it
# [22] = target: HOXC9 (Homo sapiens, UniProt P31274 178-260, R222W)
# HOXC9 (Homo sapiens, UniProt P31274 178-260, R222W), sequence (P31274 178-260 R222W): as the sequence (P31274 178-260) above, with R45W counted along it
# [23] = target: T2, PAX4 (Homo sapiens, UniProt O43316 9-242, R200K)
# T2 sequence: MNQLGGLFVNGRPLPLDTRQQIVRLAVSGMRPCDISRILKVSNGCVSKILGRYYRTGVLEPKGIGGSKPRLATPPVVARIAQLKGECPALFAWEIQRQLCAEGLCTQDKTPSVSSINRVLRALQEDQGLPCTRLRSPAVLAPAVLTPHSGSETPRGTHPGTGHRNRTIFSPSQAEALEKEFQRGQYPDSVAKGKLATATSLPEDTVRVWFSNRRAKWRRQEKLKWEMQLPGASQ
# [24] = target: T3, PAX4 (Homo sapiens, UniProt O43316 9-242)
# T3 sequence: T2 sequence with K192R
# [25] = target: T4, PAX4 (Homo sapiens, UniProt O43316 9-242, R200Q)
# T4 sequence: T2 sequence with K192Q
# [26] = target: T5, PAX4 (Homo sapiens, UniProt O43316 9-242, F177V)
# T5 sequence: T2 sequence with F169V, K192R
# [27] = target: T6, PAX4 (Homo sapiens, UniProt O43316 9-242, F177Y)
# T6 sequence: T2 sequence with F169Y, K192R
# [28] = target: T7, PAX4 (Homo sapiens, UniProt O43316 9-242, R227W)
# T7 sequence: T2 sequence with K192R, R219W
# HOXA4 (Homo sapiens, UniProt Q00056 201-287, W262R), sequence (Q00056 201-287 W262R): as the sequence (Q00056 201-287 R217L) above, with L17R, W62R counted along it
# HOXB4 (Homo sapiens, UniProt P17483 148-234), sequence (P17483 148-234): as the sequence (P17483 148-234 V174I) above, with I27V counted along it
# HOXA7 (Homo sapiens, UniProt P31268 116-202), sequence (P31268 116-202): as the sequence (P31268 116-202 W177C) above, with C62W counted along it
sequence,measurement,setting,value
TAATGACA,binding signal,[1],"13 upbm affinity estimate (log intensity, higher = more binding, comparable within an allelic series)"
same,binding signal,[2],"10.6 upbm affinity estimate (log intensity, higher = more binding, comparable within an allelic series)"
same,binding signal,[3],"11.2 upbm affinity estimate (log intensity, higher = more binding, comparable within an allelic series)"
same,binding signal,[4],"11.5 upbm affinity estimate (log intensity, higher = more binding, comparable within an allelic series)"
same,binding signal,[5],"10 upbm affinity estimate (log intensity, higher = more binding, comparable within an allelic series)"
same,binding signal,[6],"12.6 upbm affinity estimate (log intensity, higher = more binding, comparable within an allelic series)"
same,binding signal,[7],"12.2 upbm affinity estimate (log intensity, higher = more binding, comparable within an allelic series)"
same,binding signal,[8],"13.7 upbm affinity estimate (log intensity, higher = more binding, comparable within an allelic series)"
same,binding signal,[9],"13.4 upbm affinity estimate (log intensity, higher = more binding, comparable within an allelic series)"
same,binding signal,[10],"13.8 upbm affinity estimate (log intensity, higher = more binding, comparable within an allelic series)"
same,binding signal,[11],"12.8 upbm affinity estimate (log intensity, higher = more binding, comparable within an allelic series)"
same,binding signal,[12],"12.7 upbm affinity estimate (log intensity, higher = more binding, comparable within an allelic series)"
same,binding signal,[13],"11 upbm affinity estimate (log intensity, higher = more binding, comparable within an allelic series)"
same,binding signal,[14],"8.98 upbm affinity estimate (log intensity, higher = more binding, comparable within an allelic series)"
same,binding signal,[15],"11.7 upbm affinity estimate (log intensity, higher = more binding, comparable within an allelic series)"
same,binding signal,[16],"12.5 upbm affinity estimate (log intensity, higher = more binding, comparable within an allelic series)"
same,binding signal,[17],"12.5 upbm affinity estimate (log intensity, higher = more binding, comparable within an allelic series)"
same,binding signal,[18],"11.7 upbm affinity estimate (log intensity, higher = more binding, comparable within an allelic series)"
TCCCAGGA,binding signal,[1],"7.82 upbm affinity estimate (log intensity, higher = more binding, comparable within an allelic series)"
same,binding signal,[19],"9.51 upbm affinity estimate (log intensity, higher = more binding, comparable within an allelic series)"
same,binding signal,[8],"7.66 upbm affinity estimate (log intensity, higher = more binding, comparable within an allelic series)"
same,binding signal,[20],"9.58 upbm affinity estimate (log intensity, higher = more binding, comparable within an allelic series)"
same,binding signal,[21],"9.57 upbm affinity estimate (log intensity, higher = more binding, comparable within an allelic series)"
same,binding signal,[11],"7.2 upbm affinity estimate (log intensity, higher = more binding, comparable within an allelic series)"
same,binding signal,[22],"9.72 upbm affinity estimate (log intensity, higher = more binding, comparable within an allelic series)"
same,binding signal,[12],"7.36 upbm affinity estimate (log intensity, higher = more binding, comparable within an allelic series)"
same,binding signal,[17],"7.24 upbm affinity estimate (log intensity, higher = more binding, comparable within an allelic series)"
CGCCGAAG,binding signal,[1],"7.84 upbm affinity estimate (log intensity, higher = more binding, comparable within an allelic series)"
same,binding signal,[19],"9.52 upbm affinity estimate (log intensity, higher = more binding, comparable within an allelic series)"
same,binding signal,[5],"9.07 upbm affinity estimate (log intensity, higher = more binding, comparable within an allelic series)"
same,binding signal,[8],"7.65 upbm affinity estimate (log intensity, higher = more binding, comparable within an allelic series)"
same,binding signal,[20],"9.6 upbm affinity estimate (log intensity, higher = more binding, comparable within an allelic series)"
same,binding signal,[21],"9.42 upbm affinity estimate (log intensity, higher = more binding, comparable within an allelic series)"
same,binding signal,[22],"9.77 upbm affinity estimate (log intensity, higher = more binding, comparable within an allelic series)"
same,binding signal,[18],"9.15 upbm affinity estimate (log intensity, higher = more binding, comparable within an allelic series)"
CCTAATGA,binding signal,[1],"13 upbm affinity estimate (log intensity, higher = more binding, comparable within an allelic series)"
same,binding signal,[2],"10.5 upbm affinity estimate (log intensity, higher = more binding, comparable within an allelic series)"
same,binding signal,[4],"11.5 upbm affinity estimate (log intensity, higher = more binding, comparable within an allelic series)"
same,binding signal,[6],"12.7 upbm affinity estimate (log intensity, higher = more binding, comparable within an allelic series)"
same,binding signal,[7],"11.7 upbm affinity estimate (log intensity, higher = more binding, comparable within an allelic series)"
same,binding signal,[8],"13.6 upbm affinity estimate (log intensity, higher = more binding, comparable within an allelic series)"
same,binding signal,[9],"13.4 upbm affinity estimate (log intensity, higher = more binding, comparable within an allelic series)"
same,binding signal,[10],"13.7 upbm affinity estimate (log intensity, higher = more binding, comparable within an allelic series)"
same,binding signal,[11],"13.2 upbm affinity estimate (log intensity, higher = more binding, comparable within an allelic series)"
same,binding signal,[12],"13 upbm affinity estimate (log intensity, higher = more binding, comparable within an allelic series)"
same,binding signal,[13],"10.7 upbm affinity estimate (log intensity, higher = more binding, comparable within an allelic series)"
same,binding signal,[15],"11.6 upbm affinity estimate (log intensity, higher = more binding, comparable within an allelic series)"
same,binding signal,[16],"12.4 upbm affinity estimate (log intensity, higher = more binding, comparable within an allelic series)"
same,binding signal,[17],"13 upbm affinity estimate (log intensity, higher = more binding, comparable within an allelic series)"
AGGGGGGG,binding signal,[1],"7.37 upbm affinity estimate (log intensity, higher = more binding, comparable within an allelic series)"
same,binding signal,[19],"9.2 upbm affinity estimate (log intensity, higher = more binding, comparable within an allelic series)"
same,binding signal,[23],"9.12 upbm affinity estimate (log intensity, higher = more binding, comparable within an allelic series)"
same,binding signal,[24],"9.16 upbm affinity estimate (log intensity, higher = more binding, comparable within an allelic series)"
same,binding signal,[8],"7.23 upbm affinity estimate (log intensity, higher = more binding, comparable within an allelic series)"
same,binding signal,[20],"9.24 upbm affinity estimate (log intensity, higher = more binding, comparable within an allelic series)"
same,binding signal,[25],"9.15 upbm affinity estimate (log intensity, higher = more binding, comparable within an allelic series)"
same,binding signal,[21],"9.31 upbm affinity estimate (log intensity, higher = more binding, comparable within an allelic series)"
same,binding signal,[26],"8.93 upbm affinity estimate (log intensity, higher = more binding, comparable within an allelic series)"
same,binding signal,[27],"9.09 upbm affinity estimate (log intensity, higher = more binding, comparable within an allelic series)"
same,binding signal,[22],"9.11 upbm affinity estimate (log intensity, higher = more binding, comparable within an allelic series)"
same,binding signal,[28],"9.07 upbm affinity estimate (log intensity, higher = more binding, comparable within an allelic series)"
ATTTGAAC,binding signal,[1],"9.93 upbm affinity estimate (log intensity, higher = more binding, comparable within an allelic series)"
same,binding signal,[19],"10.9 upbm affinity estimate (log intensity, higher = more binding, comparable within an allelic series)"
same,binding signal,[8],"9.93 upbm affinity estimate (log intensity, higher = more binding, comparable within an allelic series)"
same,binding signal,[20],"10.8 upbm affinity estimate (log intensity, higher = more binding, comparable within an allelic series)"
same,binding signal,[21],"11 upbm affinity estimate (log intensity, higher = more binding, comparable within an allelic series)"
ACCGTGCC,binding signal,[1],"7.42 upbm affinity estimate (log intensity, higher = more binding, comparable within an allelic series)"
same,binding signal,[3],"8.5 upbm affinity estimate (log intensity, higher = more binding, comparable within an allelic series)"
same,binding signal,[8],"7.71 upbm affinity estimate (log intensity, higher = more binding, comparable within an allelic series)"
same,binding signal,[14],"8.5 upbm affinity estimate (log intensity, higher = more binding, comparable within an allelic series)"
CATAATGA,binding signal,[1],"13 upbm affinity estimate (log intensity, higher = more binding, comparable within an allelic series)"
same,binding signal,[2],"10.6 upbm affinity estimate (log intensity, higher = more binding, comparable within an allelic series)"
same,binding signal,[6],"12 upbm affinity estimate (log intensity, higher = more binding, comparable within an allelic series)"
same,binding signal,[7],"11.9 upbm affinity estimate (log intensity, higher = more binding, comparable within an allelic series)"
same,binding signal,[8],"13.5 upbm affinity estimate (log intensity, higher = more binding, comparable within an allelic series)"
same,binding signal,[9],"13.1 upbm affinity estimate (log intensity, higher = more binding, comparable within an allelic series)"
same,binding signal,[10],"13.6 upbm affinity estimate (log intensity, higher = more binding, comparable within an allelic series)"
same,binding signal,[13],"11 upbm affinity estimate (log intensity, higher = more binding, comparable within an allelic series)"
same,binding signal,[15],"11.3 upbm affinity estimate (log intensity, higher = more binding, comparable within an allelic series)"
same,binding signal,[16],"12.1 upbm affinity estimate (log intensity, higher = more binding, comparable within an allelic series)"
CGCCGGGC,binding signal,[1],"7.64 upbm affinity estimate (log intensity, higher = more binding, comparable within an allelic series)"
same,binding signal,[2],"9.72 upbm affinity estimate (log intensity, higher = more binding, comparable within an allelic series)"
same,binding signal,[6],"7.33 upbm affinity estimate (log intensity, higher = more binding, comparable within an allelic series)"
same,binding signal,[7],"9.76 upbm affinity estimate (log intensity, higher = more binding, comparable within an allelic series)"
same,binding signal,[8],"7.67 upbm affinity estimate (log intensity, higher = more binding, comparable within an allelic series)"
same,binding signal,[9],"10.2 upbm affinity estimate (log intensity, higher = more binding, comparable within an allelic series)"
same,binding signal,[10],"9.84 upbm affinity estimate (log intensity, higher = more binding, comparable within an allelic series)"
same,binding signal,[13],"10.4 upbm affinity estimate (log intensity, higher = more binding, comparable within an allelic series)"
same,binding signal,[15],"9.99 upbm affinity estimate (log intensity, higher = more binding, comparable within an allelic series)"
same,binding signal,[16],"7.24 upbm affinity estimate (log intensity, higher = more binding, comparable within an allelic series)"
